# Reference: PubChem BioAssay AID652115 (Broad Institute, 2013)
# In all, about 330,000 compounds went through this assay and about 3,800 (1.2%) were called active. The sample holds actives, similar compounds and a random draw of the others, so the mix is not that of the screen. A number with no mark means an inactive call. Rule as the data show it: active = inhibition above about 15%; inconclusive = no clear call, values can overlap the other calls; inactive = below that.
# Molecular target: NAD-dependent protein deacylase sirtuin-5, mitochondrial (Homo sapiens) (UniProt Q9NXA8)
# Experiment: SIRT5 desuccinylase inhibitors, primary screen, biochemical, fluorescence imaging, single point, set 5 (AID 652115)
# Settings: Purified SirT5, succinyl-peptide AMC, trypsin-coupled fluorescence; at 15 µM; hits give high values
# Chain of NAD-dependent protein deacylase sirtuin-5, mitochondrial (Homo sapiens) (Q9NXA8 whole entry, looked up): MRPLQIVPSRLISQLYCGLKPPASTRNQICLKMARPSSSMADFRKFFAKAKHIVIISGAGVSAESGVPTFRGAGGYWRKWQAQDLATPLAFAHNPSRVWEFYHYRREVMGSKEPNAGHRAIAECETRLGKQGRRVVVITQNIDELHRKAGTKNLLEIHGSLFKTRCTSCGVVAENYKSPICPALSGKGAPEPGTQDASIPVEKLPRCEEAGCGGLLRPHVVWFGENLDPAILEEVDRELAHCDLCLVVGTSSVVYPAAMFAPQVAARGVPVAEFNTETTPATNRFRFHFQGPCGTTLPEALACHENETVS
row,Compound,inhibition
1,O=C(C1CCCCC1)N1CC2(C1)[C@H](c1ccccc1)[C@H](CO)N2CC1CCCC1,5.17%
2,CN(C)C(=O)C[C@@H]1CC[C@@H](NC(=O)NC2CCCC2)[C@@H](CO)O1,1.11%
3,Cc1cc2cc(CN(Cc3cccs3)Cc3nnnn3CC3CCCO3)c(=O)[nH]c2cc1C (stereo unspecified),-2.28%
4,C[C@@H]1CN([C@@H](C)CO)S(=O)(=O)c2ccc(-c3cccnc3)cc2O[C@H]1CN(C)CC1CCOCC1,1.51%
5,CN1c2ccc(-c3ccccc3)cc2[C@H]2[C@H](CCN2C(=O)Cc2ccccn2)[C@H]1CO,21.9% (active)
6,Cc1ccc(S(=O)(=O)Nc2ccc3c(c2)C(=O)N([C@@H](C)CO)C[C@@H](C)[C@H](CN(C)Cc2ccc(Cl)c(Cl)c2)OCCCC[C@@H](C)O3)cc1,17.4% (active)
7,CN(C)S(=O)(=O)N1CCN(c2ccc([N+](=O)[O-])cc2)CC1,17.4% (active)
8,Cc1ccc(S(=O)(=O)Nc2ccc3c(c2)C(=O)N([C@H](C)CO)C[C@@H](C)[C@H](CN(C)S(=O)(=O)c2ccc(C)cc2)OCCCC[C@@H](C)O3)cc1,15.5% (active)
9,C[C@H](CO)N1C[C@H](C)[C@H](CN(C)Cc2cncnc2)Oc2cc(-c3ccccc3F)ccc2S1(=O)=O,-2.9%
10,O=C(NCCc1ccc(F)cc1)c1n[nH]c2ccccc12,9.38%
11,COc1ccc(C2C3=C(CCCC3=O)N(CC(=O)O)C3=C2C(=O)CCC3)cc1,-6.31%
12,COc1ccccc1CN(C)C(=O)c1cc2ccccc2o1,-1.39%
13,COCC(=O)N1[C@H](CO)[C@@H](c2ccccc2)[C@H]1CN(C)C(=O)c1ccncc1,3.21%
14,COc1cccc(S(=O)(=O)N2CCC3(CC2)CN[C@H](CO)c2c3c3ccc(OC)cc3n2C)c1,1.64%
15,O=C(C[C@@H]1C[C@@H]2c3cc(NS(=O)(=O)c4ccc(F)cc4)ccc3O[C@@H]2[C@H](CO)O1)NCc1cc(F)ccc1F,-3.29%
16,COC(=O)COc1cccc2c(=O)n(CC(=O)NCc3ccccc3)ccc12,-3.93%
17,CC(=O)N[C@@H]1CC[C@@H](CCNC(=O)C2CC2)O[C@H]1CO,-0.463%
18,C[C@H](O)C#Cc1cnc2c(c1)C(=O)N([C@@H](C)CO)C[C@H](C)[C@@H](CN(C)C(=O)c1ccccc1)O2,-1.59%
19,COc1ccc(S(=O)(=O)Nc2ccc3c(c2)C(=O)N([C@H](C)CO)C[C@@H](C)[C@H](CN(C)S(=O)(=O)c2ccc(Cl)cc2)OCCCC[C@@H](C)O3)cc1,13.8%
20,C[C@H]1CN([C@@H](C)CO)S(=O)(=O)c2ccc(-c3cccc(C#N)c3)cc2O[C@H]1CN(C)CC1CC1,-0.017%
21,CC=Cc1ccc2n(c1=O)C[C@@H]1[C@@H](CO)[C@H](C(=O)N3CCCCC3)[C@H]2N1C(=O)C1CCC1 (mixture of isomers),-13.5%
22,O=C(CN1CCOCC1)NCC[C@H]1CC[C@@H](NC(=O)Nc2ccc(Cl)cc2)[C@@H](CO)O1,2.34%
23,C[C@@H]1CN([C@@H](C)CO)C(=O)c2cc(NS(C)(=O)=O)ccc2O[C@@H](C)CCCCO[C@@H]1CN(C)C(=O)c1ccccc1,0.623%

row,Compound,inhibition
1,O=C(N[C@H]1C=C[C@@H](CC(=O)N2CCN(c3ccccc3)CC2)O[C@@H]1CO)c1ccncc1,-0.959%
2,COCc1cc(N2CCN(C(=O)OC(C)(C)C)C[C@@H]2C)ccc1N1CCN(Cc2ccccc2)[C@H](C)C1,-1.86%
3,O=C(NCC1CC1)[C@@H]1[C@@H](CO)[C@@H]2Cn3c(ccc(-c4ccccc4)c3=O)[C@H]1N2C(=O)C1CC1,-28%
4,C[C@@H](NC(=O)C[C@H]1C[C@H]2c3cc(NC(=O)Nc4ccccc4F)ccc3O[C@H]2[C@@H](CO)O1)c1ccccc1,2.15%
5,CCC(=O)N1CC(=O)N2[C@@H](CO)[C@@H](c3ccc(C#CC4CCCC4)cc3)[C@@H]2C1,-0.876%
6,O=C(C[C@H]1C[C@H]2c3cc(NC(=O)NC4CCCC4)ccc3O[C@H]2[C@H](CO)O1)NCCc1ccccc1,-4.04%
7,CCC(=O)Nc1ccc2c(c1)C(=O)N(C)[C@H]1CC[C@H](CC(=O)NCCOC)O[C@@H]1CO2,2.38%
8,Cc1ccc(S(=O)(=O)Nc2ccc3c(c2)C(=O)N([C@H](C)CO)C[C@H](C)[C@H](CN(C)S(=O)(=O)c2ccc(F)cc2)OCCCC[C@@H](C)O3)cc1,4.66%
9,O=C(c1ccc(F)cc1)N1CC(=O)N2[C@@H](CO)[C@H](c3ccc(C4=CCCC4)cc3)[C@@H]2C1,-4.25%
10,Cn1nnnc1SCC(=O)NNC(=O)c1ccc(Br)cc1,20.1% (active)
11,CO[C@@H]1CN(C)C(=O)c2ccc(NC(=O)Nc3ccccc3)cc2OC[C@H](C)N(C(=O)CC2CC2)C[C@@H]1C,6.27%
12,COCC(C)n1c(SCc2ccc(C(=O)OC)o2)nc2ccccc2c1=O (stereo unspecified),1.17%
13,COc1ccc(Cl)cc1NC(=O)COc1ccc2c(c1)OCO2,-11.6%
14,COc1ccccc1CN1[C@H](CO)[C@H](c2ccccc2)C12CN(C(=O)c1ccccn1)C2,-0.913%
15,CCOC(=O)c1cnc2nc(SCc3ccccc3Cl)[nH]n2c1=O,-0.638%
16,COc1ccc(Cl)cc1NC(=O)COC(=O)c1ccc(Br)o1,21% (active)
17,O=C(COC(=O)c1ccc(O)cc1O)c1ccc2c(c1)OCCO2,19.1% (active)
18,C[C@@H]1CCCCO[C@H](CN(C)Cc2ccc(C(F)(F)F)cc2)[C@@H](C)CN([C@@H](C)CO)C(=O)c2cc(NC(=O)c3ccncc3)ccc2O1,15.9% (active)
19,O=C(C[C@H]1CC[C@H]2[C@@H](COC[C@@H](O)CN2Cc2ccccc2F)O1)NCc1ccccc1F,3.18%
20,COc1ccc(S(=O)(=O)Nc2ccc3c(c2)C(=O)N([C@H](C)CO)C[C@@H](C)[C@@H](CN(C)Cc2ccccc2)O3)cc1,3.29%
21,CN1c2ccc(Br)cc2[C@@H]2[C@@H](CCN2C(=O)Cc2ccccc2)[C@@H]1CO,0.309%
22,COc1ccc(CN(C)C[C@H]2Oc3c(NS(=O)(=O)c4ccc(Cl)cc4)cccc3C(=O)N([C@H](C)CO)C[C@@H]2C)cc1,-1.84%
23,CCC(=O)N1C[C@@H](C)[C@H](OC)CN(C)C(=O)c2ccc(NC(=O)c3ccc(F)cc3)cc2OC[C@@H]1C,-5.95%
